# Results filed as inconclusive are left out. A call without a number means that no potency is given here. Activity calls are given as the source filed them. The call rests on the fitted dose curve; in most records, active means well fitted inhibition curve with a large enough effect; inconclusive means small, poorly fitted or top-dose-only effect; inactive means no such curve, though single readings can be large or run the other way.
# Assay: Primary fluorescence-based thiol-reactive (MSTI) qHTS assay for identification of artifact compounds. (AID 1845221); further: nearly all actives have a fitted effect of over 65% in size;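 on activity change, negative = thiol reactive: thiol-reactive compounds lower the probe fluorescence signal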
# Conditions: MSTI thiol-reactivity probe, 1 h; series mostly up to 53.8 µM
# Procedure, shortened: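 qHTS titration of compound; 4 uM MSTI, PBS pH 7.4, 2% DMSO; 1 h RT, dark; fluorescence 525/598 nm; normalized to Acetyl-MSTI and MSTI; 4-parameter Hill fit.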
# Potency means the concentration at half of the fitted maximal effect.
SMILES,Potency,"activity change, negative = thiol reactive"
Cc1sc2c(c1C)C(c1ccc(Cl)cc1)=N[C@H](CC(=O)NCCCCNC(=O)COc1cccc3c1C(=O)N([C@H]1CCC(=O)NC1=O)C3=O)c1nnc(C)n1-2,inactive,–
CC1CCC(=O)CC(SCC(O)C(=O)O)CCC(=O)O1 (centres undefined),inactive,–
COc1ccc(C[C@H]2COC(=O)[C@@H]2Cc2ccc(O[C@@H]3O[C@H](CO)[C@@H](O)[C@H](O)[C@H]3O)c(OC)c2)cc1OC,inactive,–
CCC(C)CNCC(=O)N1CCC2SC=CC2C1COc1cccc(C)c1 (centres undefined),inactive,–
C=C1CC2OC(=O)C(COC)C2C(OC(=O)/C(C)=C\C)CC2(C)OC1=CC2=O (centres undefined),inactive,–
CCC(C)(OC(C)=O)C(=O)O[C@H]1[C@H](OC(C)=O)[C@]2(CO)[C@H](O)[C@H](O)[C@]3(C)C(=CCC4[C@@]5(C)CC[C@H](O[C@@H]6O[C@H](C(=O)O)[C@@H](O)[C@H](O[C@@H]7OC[C@H](O)[C@H](O[C@@H]8OC[C@H](O)[C@H](O)[C@H]8O)[C@H]7O)[C@H]6O[C@@H]6O[C@H](CO)[C@@H](O)[C@H](O)[C@H]6O)C(C)(C)C5CC[C@]43C)[C@@H]2CC1(C)C (some centres undefined),–,202% [at 11.5 µM] (inactive)
NC(=O)c1nc(Nc2ccccc2)sc1NC(=O)C1CCCCC1,1.68 µM (active),–
CC1=CC2/C=C(\C)CCC(O)C/C=C/C(=O)OC23C(=O)NC(CC(C)C)C3C1C (centres undefined),inactive,–
CC(=O)N1CCN(CCOc2ccc(C3CCN(C4=Nn5c(nnc5C(F)(F)F)CC4)CC3)cc2)CC1,inactive,–
Cc1ccc(C(C)C)c(O[C@@H]2O[C@H](CO)[C@@H](O)[C@H](O)[C@H]2O)c1,10.4 µM (active),–
Cc1ccc(F)cc1S(=O)(=O)N[C@@H]1CCN(Cc2ccc(OC(C)C)cc2)C1,inactive,–
O=c1[nH]c2ccccc2n1CCN1CCN(c2cccc(C(F)(F)F)c2)CC1,inactive,–
CC(C)n1nc(C#Cc2ccccc2)c2c(N)ncnc21,inactive,–
CC(CCC1(O)OC2CC3C4CC=C5CC(O[C@@H]6O[C@H](CO)[C@@H](O[C@@H]7O[C@@H](C)[C@H](O)[C@@H](O)[C@H]7O)[C@H](O)[C@H]6O[C@@H]6O[C@@H](C)[C@H](O)[C@@H](O)[C@H]6O)CCC5(C)C4CCC3(C)C2C1C)CO[C@@H]1O[C@H](CO)[C@@H](O)[C@H](O)[C@H]1O (some centres undefined),–,218% [at 11.5 µM] (inactive)
O=C(Nc1cccnn1)N1CCN(c2nccc(-c3ccc(F)c(F)c3)n2)CC1,inactive,–
C[C@H](Nc1cc2c(-c3ccc4c(c3)OCO4)noc2cn1)c1ccccc1,inactive,–
C=C1CCCC2(C)CCC(C(C)(C)OC3OC(C)C(O)C(O)C3OC(=O)/C(C)=C\C)CC12 (centres undefined),inactive,–
CC(C)c1cc(-c2ccc(F)c3ccccc23)nc(N)n1,inactive,–
C=C1C(=O)OC2C1CCC1(C)C(O)CCC(=C)C21 (centres undefined),11.9 µM (active),–
C/C=C(/C)C(=O)OC1C=C2C3C(C)C(C)C(OC(=O)C(C)C(C)O)CC3(C)CCC2(C)C2(C)CC(OC(C)=O)C3C(C)(C)C(O)C(=O)CC3(C)C12 (centres undefined),inactive,–

SMILES,Potency,"activity change, negative = thiol reactive"
C=C1C(=O)O[C@@H]2C(OC(=O)/C(C)=C\C)/C(C)=C\C(=O)/C=C(\C)C[C@H](O)[C@@H]12 (some centres undefined),inactive,–
OC(CC1c2ccccc2-c2cncn21)C1CCCCC1 (centres undefined),inactive,–
CCC(C)C(=O)O[C@H]1[C@H](O)[C@@]2(COC(C)=O)C(CC1(C)C)C1=CCC3[C@@]4(C)CC[C@H](O[C@@H]5O[C@H](C(=O)O)[C@@H](O)[C@H](O)[C@H]5O)[C@@](C)(CO)C4CC[C@@]3(C)[C@]1(C)C[C@@H]2O (some centres undefined),–,57.8% [at 11.5 µM] (inactive)
Nc1ncnc2c1c(-c1ccc(Cl)cc1)nn2-c1cccc(-c2cnnn2Cc2cccc(-c3ccccc3)c2)c1,inactive,–
CCC[C@H](N[C@H]1CCc2cc(F)cc(F)c2C1)C(=O)Nc1cn(C(C)(C)CNCC(C)(C)C)cn1,inactive,–
CC(C)(C)C1CCN(C(=O)n2ncc(C(O)(c3ccccc3)c3ccccc3)n2)CC1,inactive,–
C/C=C/C=C/C=C/C(=O)O[C@@H]1C=C2COC(=O)[C@]2(O)[C@@]2(C)CCCC(C)(C)[C@H]12,inactive,–
C=CCc1ccc(OC(C)Cc2ccc(OC)c(OC)c2)c(OC)c1 (centres undefined),inactive,–
C=C(COC(=O)C(O)C(O)CN)C12OC1C1(C)C(=CC2=O)C(O)C(O)CC1C (centres undefined),inactive,–
COC1CC(O[C@H]2CC[C@]3(C)C4CC[C@@]5(C)C(=O)[C@]4(CC[C@@H]3C2)CC[C@@H]5C2=CC(=O)OC2)OC(C)C1OC1OC(COC2OC(CO)C(O)C(O)C2O)C(O)C(O)C1O (some centres undefined),–,91.7% [at 11.5 µM] (inactive)
COC1CC(=O)C23C(=O)NC(Cc4c[nH]c5ccccc45)C2C(C)C2(C)OC2C3/C=C/CC(C)CC1O (centres undefined),inactive,–
Cc1ccc(C)c(NC(=O)[C@@H]2CCCN2S(=O)(=O)c2cccc3cccnc23)c1,inactive,–
Fc1ccc(-c2nc(-c3ccccc3F)[nH]c2-c2ccncc2)cc1,inactive,–
CC(C)(Cc1ccccc1)NCC(O)c1ccc(O)c(NS(C)(=O)=O)c1 (centres undefined),inactive,–
COc1cc(NC(=O)c2cc(C3CC3)on2)c(OC)cc1Cl,inactive,–
C=C(C)C(=O)O[C@H]1[C@H]2C(=C)C(=O)O[C@@H]2/C=C(\CO)CC/C=C(/C=O)[C@@H]1O,inactive,–
CC(C)n1c(=O)c(C(=O)NC2CC3CCC(C2)N3C[C@@H](O)CN(C)S(C)(=O)=O)cc2ccccc21 (some centres undefined),inactive,–
O=C(Nc1ccc(CN2CCOCC2)cc1)c1ccc(-c2cccc(Cl)c2)o1,inactive,–
Cc1ccc(OC[C@H](O)[C@H](C)NC(C)C)c2c1CCC2,inactive,–

# From PubChem BioAssay (NCATS)
